# Screens deposited in PubChem by National Center for Advancing Translational Sciences (NCATS).
# GBA mod: modulators of human glucocerebrosidase. AID 360. Potency, µM. hit rate 1.1% among 48,000. P04062. purified enzyme, resorufin glucoside fluorescence (screen aimed at inhibitors), 20 min; in the data active = potency below about 15 µM; inconclusive = mostly about 16 µM to 33 µM;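 note: the screen sought inhibitors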
#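 Compounds titrated against 0.2 nM normal enzyme, 30 uM resorufin beta-D-glucopyranoside substrate, citrate/phosphate buffer with taurocholate and tween-20, pH 5.9. Reaction ran 20 min at room temperature; fluorescence (Ex 548/Em 600) gave AC50.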
# Luciferase inh: firefly luciferase inhibition. P08659. purified firefly luciferase, luminescence, 8 min. Potency, µM (titrated, usually from 57.1 µM), for the others: top-dose activity change, negative = inhibition, most hits filed as inhibitors. hit rate 2.2% among 72,000. AID 411; note: % is set by controls: 0 for no effect and ±100 for the full control effect; nearly all actives have a fitted effect of over 40% in size
# Target sequence (P08659 whole entry, looked up): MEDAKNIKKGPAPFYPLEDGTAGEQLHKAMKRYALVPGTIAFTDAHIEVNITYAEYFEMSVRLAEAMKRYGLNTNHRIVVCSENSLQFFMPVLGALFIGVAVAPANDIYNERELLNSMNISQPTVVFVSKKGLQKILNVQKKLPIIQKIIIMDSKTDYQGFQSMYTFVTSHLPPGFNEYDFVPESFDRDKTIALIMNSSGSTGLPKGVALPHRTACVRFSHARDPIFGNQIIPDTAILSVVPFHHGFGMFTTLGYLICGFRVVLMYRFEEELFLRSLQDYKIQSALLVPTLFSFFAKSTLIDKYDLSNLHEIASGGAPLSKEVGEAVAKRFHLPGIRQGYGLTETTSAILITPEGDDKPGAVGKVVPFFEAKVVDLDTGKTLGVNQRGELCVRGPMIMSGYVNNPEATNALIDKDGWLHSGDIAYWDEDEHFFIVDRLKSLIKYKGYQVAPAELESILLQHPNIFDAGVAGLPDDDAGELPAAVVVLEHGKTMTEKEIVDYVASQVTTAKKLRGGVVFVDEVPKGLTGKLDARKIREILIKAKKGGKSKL
#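 Inhibition of light generation by firefly luciferase from ATP and luciferin was profiled with concentration-response curves per sample, ATP held at 10 uM within the enzyme's linear range. Plates were read by luminescence after an 8-minute ambient incubation.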
# PK Bst: modulators of Bacillus stearothermophilus pyruvate kinase. hit rate 1.2% among 51,000. Potency, µM. purified pyruvate kinase, luminescence ATP production; ribose 5-phosphate activator present at AC10; in the data active = potency below about 11 µM; inconclusive = mostly about 12 µM to 25 µM;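 the screen sought inhibitors and activators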;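 note: scaled between full activation by ribose 5 phosphate and full inhibition by luteolin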
# ERK AVP inh: vasopressin-driven ERK pathway inhibition | HEK293-V1b, vasopressin-stimulated pERK AlphaScreen | Potency, µM (doses to about 57.5 µM), for inactives: at the highest dose activity, negative = inhibition, hits mostly inhibitors | hit rate 0.99% among 72,000; note: % is set by controls: 0 for no effect and ±100 for the full control effect; nearly all actives have a fitted effect of over 55% in size
#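 qHTS, compounds titrated on V1b-expressing HEK293 cells. Preincubation 30 min at 37C, vasopressin 25 nM for 5 min, lysis 10 min, bead incubation 5 hr at room temperature.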
# An asterisk follows results filed as active; i = inactive; ? = inconclusive; nt = no result shown; ! = a repeat was not active; [ ] = dose if it differs, or a comment. In the library only some 3.9% were active in any assay of this set; here they are far more common. Unless noted, calls come from the whole dose curve; as a rule, active = well fitted curve in the direction sought with a large enough effect; inconclusive = small, poorly fitted or top-dose-only effect, or another doubt; inactive = no such curve, though single readings can be large; an effect the other way counts as inactive or inconclusive. Potency is the fitted concentration of half-maximal effect.
SMILES,GBA mod,Luciferase inh,PK Bst,ERK AVP inh
Cc1cc(C(=O)Nc2ccccn2)no1,>77,-19%,>57,-11%
COc1ccccc1CNc1ncnc2ccc(-c3ccccc3C#N)cc12,nt,0%[2.29 µM],nt,25µM*
N=C1C(c2nc3ccccc3[nH]2)=C(O)CN1c1ccccc1,>15,-9%,nt,-15%
O=C(Nc1ccc2c(c1)nc1n2CCOC1)c1ccco1,?,16µM*,?,?
NCC1O[C@@H](OC2C(N)C[C@H](N)[C@@H](O[C@H]3OC(CO)C(O)C(N)C3O)C2O)C(O)C(O)C1O (some centres undefined),nt,nt,nt,9%
CO[C@@H]1COC(=O)C/C=C\[C@H](C)[C@H](OC)COC(=O)[C@H](C)NC(=O)C/C=C\[C@H]1C,nt,-1%[11.4 µM],nt,12%[11.5 µM]
Cn1c(SCc2ccc(C#N)cc2Cl)nc2ccccc21,nt,16µM*,nt,12%
CC(C)[C@H](NC(=O)OC(C)(C)C)[C@@H](O)CC(=O)OC(C)(C)C,nt,1%[11.4 µM],nt,2%[11.5 µM]
CCOC(=O)c1cnc(SCc2ccccc2)nc1N,>77,16µM*,nt,-19%
CC(C)CN1CCCC2(CCN(C(=O)c3ccco3)CC2)C1,nt,1%[11.4 µM],nt,30%
O=C(Nc1nc2c(Cl)cccc2s1)c1ccc(Br)o1,>77,-11%,>57,25µM*
c1ccc2c(c1)Cn1c-2nc2ccccc21,?,13µM*,?,-3%
CCOC(=O)C1CCCN(C(=O)c2cc3nc(-c4cccc(OC)c4)cc(C(F)(F)F)n3n2)C1 (centres undefined),7.2*,0%,>57,16µM*
CCOC(=O)CSc1n[nH]c(-c2ccco2)n1,nt,1%,nt,-5%
CN(C)c1ccc(N=Cc2nc(-c3ccccc3)oc2O)cc1,>77,0%,>57,13µM*
COc1ccc(-c2c3c(=O)n(C)c(=O)n(C)c3cn2C2CCCCC2)cc1,>77,-2%,>57,16µM*
CCOC(=O)CSc1nc(N)c(C#N)c(-c2ccc(OCC)cc2)c1C#N,>77,0%,>57,0%
COc1ccc(-c2nnc3sc(-c4cccs4)nn23)cc1OC,>77,0%,2.6*,?
CC(C)c1ccc(NC(=O)c2csnn2)cc1,i,5µM*,i,-23%
C[N@+]1(CCC(=O)c2ccccc2)CC[C@H]2CC[C@H](C2)C1,nt,-1%[11.4 µM],nt,-9%[11.5 µM]
CCOC(=O)N1CCN(c2nc(SC)nc3sc4c(c23)CC(C)(C)OC4)CC1,>77,-2%,nt,-23%
CCOc1ccc2nc(NC(=O)Nc3cccs3)sc2c1,nt,0.63µM*,nt,32µM*
Nc1c(C(=O)Nc2ccccc2)sc2nc(-c3ccco3)ccc12,>77,-24%,nt,32µM*
Cc1nc2ccccc2c2c1C(=O)N(C)C2=O,>77,1%,nt,-27%
N#Cc1ccccc1-c1ccc2ncnc(NCCN3CCOCC3)c2c1,nt,-1%[2.29 µM],nt,-29%
SMILES,GBA mod,Luciferase inh,PK Bst,ERK AVP inh
Oc1ccc2ccccc2c1Cc1c(O)ccc2ccccc12,nt,-1%[11.4 µM],nt,-14%[11.5 µM]
COc1cccc(C(=O)NC2=NCCS2)c1,>77,16µM*,i,-3%
Cc1ccc(-n2c(SCC(=O)Nc3ccc4c(c3)OCO4)nnc2-c2cccs2)cc1,9.3*,2%,>57,?
Cc1noc(C)c1C(=O)N1CCC2(CCCN(C(=O)Nc3cccc(F)c3)C2)CC1,nt,1%[11.4 µM],nt,-12%
COc1ccc(NC(=O)N2CCCC3(CCN(C(=O)c4cnccn4)CC3)C2)cc1,nt,2%[11.4 µM],nt,0%
CC1(C)CC(=O)C2=C(C1)OC1=C(C(=O)CC(C)(C)C1)C2c1ccc(O)cc1O,nt,-24%,nt,10µM*
Cc1c(C(=O)O)cnc2cc(-c3ccc(Cl)cc3)nn12,nt,13µM*,nt,nt
COC(=O)c1ccc(C(NC(=O)OCc2ccccc2)/C(F)=C/[C@@H](C)C(=O)NCc2cc(C)on2)cc1 (some centres undefined),nt,nt,nt,11%
CCOc1ccc2[nH]c(=O)c(CN(Cc3cccs3)Cc3nnnn3C(C)(C)CC)cc2c1,15*,-34%,>57,-14%
COC(=O)c1ccc(-c2cc(C(=O)O)c3cc4c(cc3n2)OCCO4)cc1,>77,3.2µM*,?,-13%
Cc1ccccc1NC(=O)CSc1nc2c(c(-c3ccco3)c1C#N)CCCC2,>77,1%,>57,-5%
Cc1cc(C)n(-c2nncc(-c3ccccc3)n2)n1,nt,-6%,nt,-25%
CCCOc1ccccc1NC(=O)CC1Nc2ccccc2NC1=O (centres undefined),14*,-1%,>57,-20%
NC(=O)C1=CN([C@@H]2O[C@@H](COP(=O)(O)OP(=O)(O)OC[C@@H]3O[C@H](n4cnc5c(N)ncnc54)[C@@H](OP(=O)(O)O)[C@@H]3O)[C@H](O)[C@@H]2O)C=CC1,nt,2%,nt,16%
Nc1nc(CN2CCN(c3ccccc3)CC2)nc(N2CCCc3ccccc32)n1,?,-1%,>57,-23%
N=c1nc(N)nc2n1NC(c1ccc(F)cc1)=CS2,>77,-26%,3.6*,-21%
CSCC[C@@H](C(=O)O)N(C)C,nt,3%[11.4 µM],nt,-2%[11.5 µM]
Cc1ccc(-n2nnnc2SCC(=O)NC(=O)Nc2ccc3c(c2)OCCO3)cc1,?,-5%,>57,-30%
Cc1cc2nc(-c3cccnc3SCC(=O)NCc3ccco3)[nH]c2cc1C,>77,4µM*,3.9*,-5%
COc1ccccc1C(=O)Nc1nc2ccc(S(C)(=O)=O)cc2s1,nt,-17%,nt,-20%
Clc1ccc2nc(-c3ccccc3)[nH]c2c1,nt,nt,nt,25µM*
CCc1ccc(-c2nc(-c3ccncc3)no2)cc1,nt,5µM*,nt,-11%
COc1ccc(NC(=O)c2ccc3c(c2)C(=O)N(Cc2cccnc2)C3=O)c(OC)c1,5*,2%,>57,3%
COc1cccc(C(=O)Nc2ccc(NC(=O)C(C)C)nc2)c1,>77,-12%,>57,7%
CCCCNc1nc(C)nc2c1nc(-c1ccccc1)n2CCCN(C)C,nt,nt,nt,-1%
SMILES,GBA mod,Luciferase inh,PK Bst,ERK AVP inh
CCC(C)(C)n1nnnc1CN(Cc1cccs1)Cc1cc2cc(OC)ccc2[nH]c1=O,i,1%,>57,-5%
CC(=O)O[C@H]1C2=CO[C@H](C)[C@H]3[C@H]4C5=C([C@H](O)[C@H]6O[C@@H]6C5=O)[C@H](O[C@H]4C)[C@@]23C(=O)[C@H]2O[C@@H]21,nt,1%[11.4 µM],nt,2%[11.5 µM]
COC(=O)C/C=C\[C@H](C)[C@@H](OC)c1ccccc1Br,nt,1%[11.4 µM],nt,3%[11.5 µM]
CC(=O)O[C@H]1CC[C@@]2(C)C(=CC[C@@H]3[C@@H]4CC[C@H](c5cc(C(F)(F)F)n(C(C)=O)n5)[C@]4(C)CC[C@@H]32)C1,nt,3%[11.4 µM],nt,11%[11.5 µM]
COc1ccc2cccc(N3CCN(CCNC(=O)c4ccc(F)cc4)CC3)c2c1,nt,0%,nt,?
COc1ccc(-c2cc(=O)c3cc(OC)ccc3o2)cc1,nt,nt,nt,7%
Cc1ccc(-c2noc(-c3cccs3)n2)cc1,nt,7.9µM*,nt,48%
CNC(=O)[C@@H]1O[C@@H](n2cnc3c(NCc4ccc(N)cc4)ncnc32)[C@@H](O)[C@H]1O,nt,0%,nt,-6%
CCc1c(C#N)c(N)nc(SCC(=O)OCc2ccccc2)c1C#N,nt,-2%,nt,32µM*
CCCCCCCCCCCCCCCCCC(=O)O[C@H](CC(=O)O)C[N+](C)(C)C,nt,-3%,nt,?
COc1ccc(-c2nc3c(Br)c(N)c(Br)cc3o2)cc1,nt,2.5µM*,?,nt
c1ccc(-c2nc(-c3ccncc3)no2)cc1,nt,-24%,i,-1%
Fc1ccc(-c2nc3n(c2-c2ccncc2)CCS3)cc1,nt,nt,nt,5%
O=c1c(-c2ccc(F)c(F)c2)nc2cncnc2n1C1CC1,nt,1%[11.4 µM],nt,-23%
O=C(Nc1cccc(-c2cn3ccccc3n2)c1)c1cnccn1,nt,4µM*,nt,-22%
